# MOR-DOR inv ag = mu-delta opioid heterodimer inverse agonism. P35372+P41143. cell-based MOR-DOR heterodimer luminescence. inhibition, % at 9.3 µM. 340,000 compounds, 0.21% hits. AID 504357; in the data active means inhibition above about 22%, passing the limit was not always enough;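 further: 0% = cells with DMSO and 100% = wells without cells with DMSO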
# HTR5A ag = HTR5A agonism, opioid heterodimer counter-screen. P47898. HTR5A agonist assay, luminescence, cell-based. activation, % at 9.3 µM. 340,000 compounds, 0.61% hits; in the data active means activation mostly above about 9.5%, no sharp cut-off; inactive means mostly below about 7.6%;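 further: 0% = cells with vehicle only and 100% = reference agonist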
# Target sequence (P47898 whole entry, looked up): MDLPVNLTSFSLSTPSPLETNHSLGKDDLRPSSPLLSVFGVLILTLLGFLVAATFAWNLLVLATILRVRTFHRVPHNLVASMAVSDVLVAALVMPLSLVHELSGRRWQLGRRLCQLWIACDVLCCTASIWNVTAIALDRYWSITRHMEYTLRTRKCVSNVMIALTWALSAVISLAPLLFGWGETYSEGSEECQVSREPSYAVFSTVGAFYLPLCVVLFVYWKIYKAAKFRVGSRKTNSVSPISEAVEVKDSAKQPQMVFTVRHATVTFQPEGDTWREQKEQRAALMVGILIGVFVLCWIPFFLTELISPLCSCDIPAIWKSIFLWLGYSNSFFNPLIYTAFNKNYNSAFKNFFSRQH
# MOR-DOR ag-1 = agonists of human mu-delta opioid receptor heterodimerization; P35372+P41143; cells, OPRM1-OPRD1 heterodimerization, luminescence; activation, % at 9.3 µM; 340,000 compounds, 0.3% hits;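 further: 0% = vehicle-treated cells and 100% = reference agonist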
# HTR5A inv ag = counter-screen for OPRM1-OPRD1 inverse agonists: human HTR5A inverse agonism. 340,000 compounds, 0.083% hits. HTR5A cell line, luminescence. inhibition, % at 9.3 µM. AID 504634. P47898; in the data active means inhibition mostly above about 23%, no sharp cut-off; inactive means mostly below about 18%;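 further: 0% = cells with DMSO and 100% = no-cell wells with DMSO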
# MOR-DOR ag-2 = counter-screen for HTR5A agonists: OPRM1-OPRD1 heterodimerization agonism | shares compounds with HTR5A ag | U2OS counter-screen cells, complementation luminescence, 3 h | activation, % at 9.3 µM | 800 compounds, 13% hits | AID 504913
# HTR5A ag confirm = confirmation of human HTR5A agonists; activation, % at 9.3 µM; HTR5A agonist cell assay, luminescence; shares compounds with HTR5A ag; 800 compounds, 17% hits; in the data active means activation above about 17%;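 further: 0% = cells with vehicle only and 100% = full reference agonist response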
# Numbers without * were called inactive; . = no result given. Most compounds without a hit are left out; they make up all but 1.1% or so of the library. Unless noted, no stated cut-off is given here; in the data, active means activation above about 18%; inactive means the rest.
SMILES,MOR-DOR inv ag,HTR5A ag,MOR-DOR ag-1,HTR5A inv ag,MOR-DOR ag-2,HTR5A ag confirm
O=C(COC(=O)CCC(=O)c1cccs1)Nc1cccc(F)c1,1,18*,0,-43,1,6
CN1CCN(S(=O)(=O)c2ccc(NC(=O)Nc3cccc(Cl)c3)cc2)CC1,-33,17*,6,-89,8,7
O=C(NCCCO)C(=O)NCC1OCCCN1S(=O)(=O)c1cccs1 (stereo unspecified),4,17*,-1,-44,0,-2
O[C@@H]1C2CCCC1[C@]1(O)CCCCC1C2 (stereo partly specified),16,19*,-4,-47,1,2
CCn1c(O)c(/C=N/N=C/c2ccc(OC)cc2)c2cc(C3=NNC(=O)CC3)ccc21,7,5,-1,14,.,.
CSc1ccc(/C=C/C(=O)OCC(=O)N2CCN(S(=O)(=O)c3ccc(C)cc3C)CC2)cc1,-17,1,4,2,.,.
Cc1ccsc1C(=O)N1CCCC(C(=O)c2cc(F)ccc2F)C1 (stereo unspecified),4,2,-1,19,.,.
CCOC(=O)c1c(C)[nH]c(C)c1S(=O)(=O)NCC(=O)Nc1ccccn1,4,3,-1,-1,.,.
CN(C)Cc1c(O)ccc2occ(C(=O)c3ccccc3)c12,3,19*,-1,14,1,47*
CSc1ccccc1C(=O)NCC(c1ccco1)N(C)C (stereo unspecified),5,8,-1,-24,.,.
CN(C)c1ccc(N=Nc2ccc(S(N)(=O)=O)cc2)cc1,5,-11,-1,26,.,.
OC(CN1CCN(c2cccc(Cl)c2)CC1)c1ccc(F)cc1 (stereo unspecified),-32,19*,7,-72,7,27*
OC(CNCCc1ccccc1)COc1ccc(OCC(O)CNCCc2ccccc2)cc1 (stereo unspecified),7,-3,-1,2,.,.
CC1CCN(Cc2c(C(=O)N/N=C/c3cc(Cl)ccc3O)nnn2-c2nonc2N)CC1,-26,0,5,0,.,.
CCOc1cc(S(=O)(=O)N2CCCCCC2)ccc1F,-4,20*,1,-15,2,4
CCOc1ccc(S(=O)(=O)Nc2ccc(Cl)cn2)c(C)c1C,-12,1,3,-3,.,.
CCCCCOc1ccc(C(O)C(CN2CCOCC2)c2ccccc2)cc1 (stereo unspecified),-19,3,4,-12,.,.
C=CCn1c(SCC(=O)NCC2CCCO2)nc2c([nH]c3ccccc32)c1=O (stereo unspecified),14,-1,-3,15,.,.
COc1ccc(NC(=O)CSc2nc3ccccc3c(=O)[nH]2)cc1S(N)(=O)=O,13,21*,-3,-50,0,6
Cc1ccc(NC(=O)CCNS(=O)(=O)c2ccc3[nH]c(=O)oc3c2)c(Cl)c1,6,2,-1,-6,.,.
CC1=C(C(=O)Nc2cccc(C(=O)NCc3ccccc3C)c2)SCCO1,16,-5,-3,14,.,.
COc1ccc(Oc2ccc3c(C(F)(F)F)cc(C(F)(F)F)nc3n2)cc1,-4,-1,1,2,.,.
CCNC(=O)c1ccc(-n2nc(C(F)(F)F)c3c2CCCC3)cc1,4,16*,-1,-79,1,36*
CCCCN(CCCNC(=O)CN1C(=O)COc2ccc(S(=O)(=O)N3CCC(C)CC3)cc21)Cc1ccccc1,-9,-4,2,12,.,.
O=C(N[C@H]1C/C=C\C[C@@H](CC(=O)N(CCO)Cc2ccccc2)C(=O)N[C@H](Cc2c[nH]c3ccccc23)COC1=O)OCC1c2ccccc2-c2ccccc21,11,3,-2,-14,.,.
SMILES,MOR-DOR inv ag,HTR5A ag,MOR-DOR ag-1,HTR5A inv ag,MOR-DOR ag-2,HTR5A ag confirm
CC(C)(C)OC(=O)C(Cl)(C(=O)OC(C)(C)C)c1ccc2nnnn2n1,-6,7,1,18,.,.
CCOC(=O)c1c(CSC(=N)N)n(-c2ccc(C)cc2)c2cc(Br)c(OC(C)=O)cc12,-93,17*,16,-98,14,8
Cc1cccc(NC(=S)N/N=C2/CCCCc3ccccc32)c1,16,-12,-3,43,.,.
C=CCn1c(SCC(=O)Nc2sccc2C(N)=O)nc2sc(C)c(C)c2c1=O,6,18*,-1,-46,0,-3
O=C(Nc1nnc(SCc2ccc(Cl)cc2)s1)C1CCCO1 (stereo unspecified),9,21*,-2,-54,1,-1
O=Cc1cn(-c2ccc(F)cc2)c2ccccc12,-2,2,0,-8,.,.
COc1ccccc1NC(=O)CN1CCN(c2ccccc2)CC1,11,15*,-2,10,2,1
Cc1cccc(C)c1NC(=O)C(NC(=O)c1ccccn1)c1ccccc1[N+](=O)[O-] (stereo unspecified),9,-2,-1,5,.,.
CN(C(=O)CSc1nc2scc(-c3ccccc3)c2c(=O)[nH]1)c1ccccc1,-14,4,3,-11,.,.
COCCOC(=O)c1c(C)n(C)c2ccc(OC(=O)N3CCOCC3)cc12,2,1,0,-17,.,.
CCc1cc[n+](-c2nc3ccccc3nc2C(=C=[N-])C#N)cc1,-33,16*,8,-43,2,4
Cc1ccc(C(=O)CSc2cnc3ccccc3n2)cc1C,-22,1,4,-2,.,.
C/C(=N\NC(=O)C1(C)CC1(Br)Br)c1cccc(NC(=O)c2ccc(C)o2)c1 (stereo unspecified),-1,2,0,-39,.,.
Cc1ccc(Cl)cc1NC(=O)c1cc2ccccc2cc1O,-41,22*,8,2,5,16
O=C(NCc1ccco1)c1cc(C(=O)C2CC2)c[nH]1,8,17*,-2,-44,0,6
Cc1ccc(C)c(S(=O)(=O)N2CCN(C(=O)c3sccc3C)CC2)c1,6,-3,-1,7,.,.
O=C(CC1CC2CCC1C2)OCC(=O)c1c[nH]c2ccccc12 (stereo unspecified),-76,15*,13,22,6,3
Cc1ccc2[nH]c(=O)c3cc(C(=O)N(CCCOC(C)C)Cc4ccco4)sc3c2c1,-34,27*,6,-83,11,13
CC(NCCCOc1cccc2ccccc12)c1ccccc1 (stereo unspecified),-68,15*,14,-58,43*,2
Cc1[nH]nc(-c2ccc(OCc3cnn(-c4ccccc4)c3)c(C)c2O)c1Oc1ccccc1,-64,22*,14,-27,19*,10
O=C(NCCc1c[nH]c2ccccc12)C(=O)NCC1OCCCN1S(=O)(=O)c1cc(F)ccc1F (stereo unspecified),14,36*,-3,-151,-1,-11
COc1cccc(Nc2nc(CC(C)=O)ns2)c1,10,19*,-2,-51,0,2
C/C(=N/NS(=O)(=O)c1ccc(Cl)cc1)c1ccc2c(c1)OCO2,17,15*,-3,-7,3,-1
CC(=O)Nc1ccc(NC(=O)CSc2nnc(-c3cccs3)n2C)cc1,-8,7,1,-20,.,.
COc1ccccc1OCC(=O)Nc1ccc(NC(=O)COc2ccccc2OC)cc1,4,24*,-1,-58,0,-1

# Assay outcomes as filed in PubChem BioAssay.
